tested on: Caenorhabditis elegans L1 (N2); test: survival and reproduction score of C. elegans L1 (0: 0-10 living worms, 1: 11-20, 2: 21-50, 3: >50, 4: overgrown) (score 0-4); higher = more worms, less nematicidal, active = 1 or less; extreme values may be limits of the assay; conditions: 60 µM; 6 days; temperature: 20 °C
Summary of the method: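 Compound was pinned to a final 60 µM (0.6% v/v DMSO) into 96-well wells, each holding about 20 synchronized C. elegans N2 L1s and E. coli HB101 in liquid NGM. After 6 days of shaking at 200 rpm and 20 °C in sealed plates, the worms in each well were examined. The ordinal readout of survival and reproduction, based on living worms per well, was assessed under a dissection microscope. On this scale 0 meant 0–10 worms and 4 meant overgrown, starved wells, and two biological replicates were averaged.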

| SMILES | survival and reproduction score |
| --- | --- |
| COc1ccc(-c2noc(-c3ccc(C)cc3Cl)n2)cc1 | 4 (inactive) |
| Cc1ccc(OCc2nc(-c3ccncc3)no2)c(Br)c1 | 3.5 (inactive) |
| Cc1cc(OCc2nc(-c3ccncc3)no2)ccc1Br | 4 (inactive) |
| CCOc1ccccc1-c1nc(-c2ccc(Cl)cc2)no1 | 4 (inactive) |
| COc1ccccc1-c1nnc(SCC(=O)OCc2ccccc2)o1 | 4 (inactive) |
| COc1cccc(-c2nnc(SCc3ccccc3)o2)c1 | 4 (inactive) |
| Cc1ccc(CSc2nnc(-c3ccco3)o2)cc1 | 0 (active) |
| Cc1cccc(-c2noc(COc3ccc(Cl)cc3)n2)c1 | 4 (inactive) |
| Cc1cc(Br)ccc1OCc1nc(-c2ccncc2)no1 | 4 (inactive) |
| Brc1cccc(-c2nnc(SCc3ccccc3)o2)c1 | 4 (inactive) |
| Cc1ccc(NC(=O)CSc2nnc(-c3ccco3)o2)cc1Cl | 4 (inactive) |
| COc1ccc(-c2noc(C34CC5CC(CC(C5)C3)C4)n2)cc1 | 4 (inactive) |
| Cc1ccc(OC(C)c2nc(-c3ccncc3)no2)cc1C (stereo unspecified) | 4 (inactive) |
| CCOc1ccccc1-c1nnc(SCC(=O)c2ccccc2)o1 | 4 (inactive) |
| O=C(CSc1nnc(-c2cc3ccccc3o2)o1)NC1CC1 | 4 (inactive) |
| Clc1ccc(CSc2nnc(-c3ccc(Cl)cc3)o2)cc1 | 4 (inactive) |
| COc1ccc(-c2nc(C3CCCCC3)no2)cc1 | 4 (inactive) |
| Cc1ccc(-c2nnc(SCC(=O)Nc3ccc(Br)c(C)c3C)o2)cc1 | 4 (inactive) |
| CC(C)Oc1ccc(-c2nc(-c3ccncc3)no2)cc1 | 0 (active) |
| Cc1ccc(C)c(-c2nc(-c3ccncc3)no2)c1 | 0 (active) |
| Cc1ccccc1OCc1nc(-c2cccc(C(F)(F)F)c2)no1 | 4 (inactive) |
